# High-throughput results: PubChem, Pan Lab, Icahn School of Medicine at Mount Sinai
# The entries come from a sample that favours hits as a whole.
# ROC1-CUL1 inh: human ROC1-CUL1 E3 ligase inhibition; inhibition, % at 10 µM; P62877+Q13616; hit rate 0.6% among 140,000; in vitro K48 di-Ub FRET, acceptor:donor ratio, 45 min; in the data active = inhibition above about 25%
# * hit, by the source's call.
SMILES,ROC1-CUL1 inh
Oc1ccc(NCc2ccc(Br)cc2)cc1,76*
CC1=NOC(=O)/C1=C\c1ccc(N(C)C)cc1,1
O=[N+]([O-])c1ccc2c(C=Nc3cccc(-c4nc5ccccc5o4)c3)c(O)ccc2c1,-5
N=C1/C(=C\c2ccc(-c3ccccc3)o2)C(=O)N=C2SC(C34CC5CC(CC(C5)C3)C4)=NN12,2
O=C1NN(c2cccc(Cl)c2)C(=O)/C1=C/c1ccc(O)cc1,11
Cn1c(=O)c2c(nc(NCCN)n2Cc2ccc(Cl)cc2)n(C)c1=O,27*
COc1cccc(CN2CCCC(O)(CN3CCN(c4ccccc4)CC3)C2=O)c1 (stereo unspecified),0
CCc1ccc(NCCC(=O)c2ccc(Cl)c(Cl)c2)cc1,5
CCN(Cc1ccccc1)C(=O)CC1(c2cccc(C(F)(F)F)c2)CC(=O)N(C2CC2)C1=O (stereo unspecified),3
CC(C)CC(=O)N1CCN(Cc2ccc(Cl)c(Cl)c2)CC1,6
Cc1nnc(SCc2ccc(Br)cc2)s1,-2
CN(C)c1cnn(CC(=O)Nc2cccc3c4c(oc23)CCCC4)c(=O)c1,9
O=C(O)COc1ccccc1/C=C1\C(=O)Nc2ccc(Br)cc21,5
Clc1ccccc1-c1nnc2sc(-c3cccs3)nn12,0
CC(C)(C)c1ccccc1OCC(=O)N=Nc1c(O)[nH]c2ccc(Br)cc12,2
CCC(=O)NNC(=S)NC(=O)c1cccc([N+](=O)[O-])c1,-2
CCNC(=O)c1cn(CC(C)C)cc(C(=O)NCc2cccc(F)c2)c1=O,0
COc1cc(/C=C2\C(=O)N(c3ccc(Cl)cc3)N=C2C(F)(F)F)ccc1OC(=O)c1ccco1,-3
CCCCNC(=O)N1CCc2onc(-c3ccc4c(c3)OCO4)c2C1,-6
CCOC(=O)C1=C(C)OC(=N)C(C#N)C1c1ccccc1OS(=O)(=O)c1ccc(C)cc1 (stereo unspecified),3
CCOC(=O)c1c(CN2CCN(c3ccccc3)CC2)n(C)c2cc(Br)c(O)cc12,-3
C=CCOc1ccc(/C=N/Nc2nc(-c3ccccc3)cs2)cc1,4
NC(=O)c1ccccc1OCCOc1ccccc1,18
CC1=NN(c2cc(Cl)cc(Cl)c2)C(=O)/C1=C\c1ccc(N2CCOCC2)cc1,0
Cc1cccc(N2C(=O)/C(=C/c3cc(C)n(-c4sc5c(c4C(=O)Nc4ccccc4)CCCC5)c3C)C(=O)NC2=S)c1,4
SMILES,ROC1-CUL1 inh
Cc1ccc(S(=O)(=O)N=C2Cc3ccccc3N2C)cc1,27*
CN1CC=C2C(C#N)C(=N)C(C#N)(C#N)[C@H](c3ccccc3F)[C@H]2C1 (stereo partly specified),2
O=S(=O)(CNC(=S)c1ccccc1)c1ccccc1,35*
COC(=O)[C@@H]1C(c2ccccc2)N=C(c2ccccc2)[C@H]1C (stereo partly specified),3
COc1ccc2ccc(OC)c(C3NC(=S)N=C(C)C3C(N)=O)c2c1 (stereo unspecified),6
CC(=O)c1sc(N2C(=O)C(=O)C(C(=O)c3cc4ccccc4o3)C2c2ccc(O)cc2)nc1C (stereo unspecified),11
CCCC1=NN(c2ccccc2)C2Oc3c(OC)cccc3C(c3cn(-c4ccccc4)nc3CCC)C12 (stereo unspecified),56*
O=c1cc(-c2cccc(Oc3ccccc3)c2)oc2c(=O)ccccc12,-11
CN(C)c1ncc(CN2CCC(CCC(=O)Nc3ccc4c(c3)OCCO4)CC2)s1,3
O=C1NN(c2ccc(F)c(Cl)c2)C(=O)/C1=C\c1cccc(OC(=O)c2cccs2)c1,97*
COc1ccc(C(=O)Nc2ccc3c(c2)C(=O)N(C2CCCCC2)C3=O)cc1,11
c1cc2c(s1)COCc1sccc1-2,45*
CCOC(=O)c1c(-c2ccccc2)csc1NC(=O)c1sc2cccc(Cl)c2c1Cl,-11
C(=NCC1COc2ccccc2O1)c1ccc2c(c1)OCO2 (stereo unspecified),-8
COc1ccc(-c2nc(CN(C)C(C)c3cccs3)c(C)o2)c(OC)c1C (stereo unspecified),2
c1ccc(-c2cc(N3CCCCC3)ncn2)cc1,-4
Cc1nn(C)cc1CNCC1(O)CCCN(Cc2ccc(F)cc2)C1=O (stereo unspecified),-10
CCOc1ccc(S(=O)(=O)Nc2ccc(S(=O)(=O)Nc3cccc4ccccc34)cc2)cc1,3
COc1cc(C2c3c(n[nH]c3-c3cc(C)sc3C)OC(=N)C2C#N)ccc1OCc1ccc(F)cc1 (stereo unspecified),-2
COc1ccc(/C=C2/C(=O)NC(=S)N(c3ccccc3)C2=O)cc1C(=O)O,2
COc1cccc(/C=C2\C(=O)Nc3ccc(Br)cc32)c1,7
O=C(NC(=S)Nc1ccc(Oc2ccccc2)cc1)c1ccc(Cl)cc1Cl,-3
CN=C1CC=C(Br)C=C(C(=O)/C=C/c2ccc3c(c2)OCO3)C1=O,-1
O=C(Nc1ccccc1)C1CCCC1,1
O=C(O)CSc1cccnc1Sc1ccc(Cl)cc1,5
SMILES,ROC1-CUL1 inh
Cc1ncc2c(c1-c1noc(C(C)n3cnc4ccccc4c3=O)n1)CCNC2 (stereo unspecified),0
Cc1ccc2c(c1)NC(C)(C)c1ssc(=Nc3ccc(Cl)cc3Cl)c1-2,-5
O=c1/c(=C\c2ccco2)sc2n1C(c1cccs1)C1=C(N=2)c2ccccc2CC1 (stereo unspecified),28*
O=C(C(C(F)(F)F)C(F)(F)F)N1CCN(Cc2ccccc2)CC1,53*
COc1c2c(c(OC)c3occc13)OC(C)(C)C=C2OC(C)=O,-11
COc1ccc(C(=O)Oc2c(Sc3ccc(C)cc3)c(C)nn2C(C)(C)C)cc1OC,-8
COc1ccc(NC(=O)C(c2ccccn2)N(C(=O)CNC(C)=O)c2ccc(OC)cc2)cc1 (stereo unspecified),4
CCN(CC)CCN=CC1C(=O)N(c2c(Cl)cccc2Cl)c2ccccc21 (stereo unspecified),4
Nc1ncc2c3c1c(=O)c1ccccc1n3CCC2,50*
C/C=C/Cn1c(=O)c2c(nc3n(CC(C)C)c(C)c(C)n23)n(C)c1=O,6
Cc1ccc2c(c1)C(=O)/C(=C/c1cccs1)CO2,73*
CN(C)CC/C=C1/c2cc(Br)ccc2CSc2ccccc21,-7
COc1ccccc1C(=O)N[C@@H]1c2ccccc2C2(CCN(Cc3cc(F)ccc3F)CC2)[C@H]1OC,14
CN1CCN(C(=O)NCCC2CCCCC2)CC1,1
CCOC(=O)c1c2c(n3ccccc13)C(=O)c1ccccc1C2=O,-1
C=CCn1c(CNc2cccc3ccccc23)nnc1SC(C)C(=O)N/N=C/c1ccc(OC)cc1OC (stereo unspecified),42*
CC(=O)c1cc2c(cc1NC(=O)c1ccc(Cl)cc1Cl)OCO2,2
N#CC1C(=N)Oc2n[nH]c(-c3ccc(-c4ccccc4)cc3)c2C1c1ccccc1F (stereo unspecified),6
NS(=O)(=O)c1ccc(CNC(=O)/C=C/c2c(Cl)cccc2Cl)cc1,16
CC(=O)NC1C(=O)N(c2ccccc2)N=C1C (stereo unspecified),4
CC(C)CNC(=O)C1CCCN(C2CCN(Cc3ccccc3)CC2)C1 (stereo unspecified),-7
